From PubChem
HEK293 cAMP cs: qHTS Assay for Agonists of the Thyroid Stimulating Hormone Receptor: Activators of Intracellular cAMP Concentrations in Parental HEK 293 | 2.5% of 73,000 active | AID 938, 2007 | Potency, µM (top dose mostly 57.1 µM), inactives show top-dose activation, hits mostly activators | parental HEK293 CNG cAMP sensor, membrane potential fluorescence; also: % of control where 0% means no effect; nearly all actives have a fitted effect of over 55% in size
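Parental HEK 293 cells stably expressing a modified CNG channel (no TSHR) report cAMP rise as membrane depolarization. Membrane potential dye with 100 uM RO 20-1724 was loaded for 60 min at room temperature, then compound added for 30 min; fluorescence read at 590 nm.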
TSHR ag: qHTS Assay for Agonists of the Thyroid Stimulating Hormone Receptor; Thyrotropin receptor (Homo sapiens), P16473; HEK293-CNG-TSHR cells (CNG channel as cAMP sensor), membrane potential dye, cAMP; Potency, µM (top dose mostly 57.1 µM), for the others: top-dose activation, usual class: activators; 0.48% of 73,000 active; AID 926, 2007; active = well fitted activation curve with a large enough effect in the main read-out, with a control signal flat, not every such curve was filed as active; inconclusive = small, poorly fitted or top-dose-only effect, or a change in a side signal; inactive = no such curve, though single readings can be large or run the other way; % of control where 0% means no effect;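 also: the control signal comes from parental cells without the receptor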
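HEK 293 cells stably expressing TSHR and a modified CNG channel, with CNG-only parental cells as counterscreen, were preloaded 60 min at room temperature with membrane potential dye containing 100 uM RO 20-1724. Compound exposure was 30 min, and depolarization was read as fluorescence at 590 nm.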
ALOX15 inhib: qHTS Assay for Inhibitors of 15-hLO (15-human lipoxygenase). Potency, µM (doses to about 57.1 µM), without a hit: at the top dose activity change, negative = inhibition, actives largely listed as inhibitors. 1.4% of 74,000 active. AID 887, 2007. purified 15hLO-1, xylenol orange hydroperoxide absorbance. Polyunsaturated fatty acid lipoxygenase ALOX15 (Homo sapiens), P16050; also: % is scaled to controls: 0 for no effect and ±100 for the full control effect; nearly all actives have a fitted effect of over 55% in size
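Purified human 15hLO-1 (40 nM) in 25 mM Hepes pH 7.5, 0.01% Triton X-100, preincubated 15 min RT with compound, then 50 uM arachidonic acid for 6 min. Hydroperoxide read by ferrous/xylenol orange, 30 min; 573/405 nm absorbance ratio gave progress.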
Caspase-1 inhib: qHTS Assay for Allosteric/Competitive Inhibitors of Caspase-1 | Caspase-1 enzyme, Ac-WEHD-AFC fluorogenic rate | AID 900, 2007 | 0.03% of 75,000 active | Potency, µM (series often up to 57.5 µM), for inactives: at the top dose activity change, negative = inhibition, hits mostly inhibitors | P29466;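 also: plate controls were vehicle for no effect and no substrate for full effect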
Caspase-7 inhib: qHTS Assay for Allosteric/Competitive Inhibitors of Caspase-7 | AID 889, 2007 | 0.02% of 75,000 active | Potency, µM (top dose mostly 57.5 µM), without a hit: at the top dose activity change, negative = inhibition, most hits filed as inhibitors | recombinant caspase-7, Ac-DEVD-AFC fluorescence rate; active = well fitted inhibition curve with a large enough effect in the main read-out, with a control signal flat, not every such curve was filed as active; inconclusive = small, poorly fitted or top-dose-only effect, or a change in a side signal; also: % of control where 0% means no effect
ERK AVP block: qHTS Assay for Inhibitors of the ERK Signaling Pathway using a Homogeneous Screening Assay | HEK293-V1b, vasopressin-stimulated pERK AlphaScreen | Potency, µM (highest dose often 57.5 µM), for the others: at the highest dose activity, negative = inhibition, usual class: inhibitors | 0.99% of 72,000 active | AID 995, 2007; also: % is scaled to controls: 0 for no effect and ±100 for the full control effect; nearly all actives have a fitted effect of over 55% in size
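HEK293 cells stably expressing V1b receptor, preincubated 30 min at 37 °C with compound, then stimulated 5 min with 25 nM vasopressin. Phospho-ERK by AlphaScreen SureFire after 5 h RT; normalized to DMSO and vasopressin; AC50 by Hill fit.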
The depositor's hits bear a star; ? = inconclusive; / = no result given; [ ] = another dose, or the depositor's remark. Most compounds without a hit are left out; they make up all but 4.8% or so of the library. Unless noted, calls follow the shape of the dose curve; as a rule, active = well fitted curve in the direction sought with a large enough effect; inconclusive = small, poorly fitted or top-dose-only effect, or another doubt; inactive = no such curve, though single readings can be large; an effect the other way counts as inactive or inconclusive. Potency is read from the fitted curve at half-maximal effect.

SMILES	HEK293 cAMP cs	TSHR ag	ALOX15 inhib	Caspase-1 inhib	Caspase-7 inhib	ERK AVP block
CCOC(=O)C1C(=O)CC(C)(O)C(C(=O)OCC)C1/C=C/c1ccccc1 (stereo not given)	5.01µM*	?	-5.4%	0.2%	0.3%	-9.8%
O=C(C1CC1)N1CCc2cc(Br)cc(S(=O)(=O)NCC3COc4ccccc4O3)c21 (stereo not given)	15.8µM*	?	-15.7%	1.1%	0.2%	-5.2%
O=C(c1ccco1)N1CCC2(CCCN(Cc3ccccc3)C2)CC1	2.9%	0.9%	-5.8%	-1.0%	1.8%	9.0%
Cc1ccc(-c2noc(C3CCCN(C(=O)c4c(F)cccc4F)C3)n2)cc1 (stereo not given)	7.94µM*	?	?	-2.6%	-0.9%	?
O=C(Nc1ccccc1)N1CCN(Cc2ccc3c(c2)OCO3)CC1	?	?	-1.4%	0.4%	-2.1%	-2.7%
Nc1ccc2oc(=O)c3ccccc3c2c1	-15.3%	5.6%	14.0%	0.6%	-2.0%	10µM*
O=C(c1ccco1)N1CCC2(CC1)CCN(c1ccc(-c3ccccc3)cc1)CC2	5.6%	4.3%	3.8%	1.9%	-3.6%	-3.7%
COc1ncc2ncc(=O)n(CCC#N)c2n1	9.5%	2.3%	-0.3%	2.5%	-2.9%	-8.3%
O=C(c1ccc2ccccc2c1)N1CCN(c2ccc(O)cc2)CC1	6.1%	0.4%	3.16µM*	-1.6%	-1.5%	8.0%
COC(=O)[C@@]1(Cc2ccc(OC)cc2)[C@H]2c3cc(C(=O)N4CCCC4)n(Cc4ccccn4)c3C[C@H]2CN1C(=O)c1ccccc1	?	?	/	-0.2%	-3.7%	2.8%
CCC(=O)N1CCCc2cc(S(=O)(=O)N3CCN(c4ccccc4F)CC3)ccc21	25.1µM*	?	-19.1%	-4.7%	-5.4%	4.5%
COc1ccc(C(=O)N2CCC[C@@]3(CCN(Cc4ccncc4)C3)C2)cc1	19.8%	-1.0%	-12.8%	-0.1%	-1.0%	-4.5%
COc1ccc(CC(=O)c2ccc(O)cc2O)cc1	/	/	-12.7%	0.8%	-1.6%	14.6%
c1cncc(C2Nc3ccccc3-c3nc4ccccc4n32)c1 (stereo not given)	3.8%	27.5%	2.3%	?	-17.1%	-4.0%
CCCCCCCCCCC/C=C\C(C)(C)/C=C\CCCC(=O)O	-4.1%	6.6%	3.4%	1.8%	2.0%	0.7%
O=S(=O)(c1ccccc1)N1CCC2(CCCN(c3ccncc3)C2)CC1	20µM*	?	10.3%	-0.3%	-1.3%	-11.1%
N#Cc1ccc(CN2CCCC3(CCN(S(=O)(=O)c4ccccc4)CC3)C2)cc1	12.6µM*	?	-10.7%	-5.8%	-3.6%	19.1%
CCN1C(=O)CC(n2c(C)nc3ccccc32)C1=O (stereo not given)	3.5%	-0.7%	5.8%	0.2%	0.4%	-14.2%
CN1CC[C@@]2(CCCN(S(=O)(=O)c3ccccc3)C2)C1	?	?	-25.7%	-0.8%	-0.1%	4.1%
CCCCOc1ccccc1NC(=O)c1ccco1	15.8µM*	?	-8.6%	-1.5%	0.7%	-18.6%
CSc1oc(-c2ccco2)nc1S(=O)(=O)c1ccc(Br)cc1	13.7%	5.5%[11.4 µM]	-30.0%	-5.0%	-7.2%	/
CC(=O)N[C@@H](C(=O)O)C(C)(C)SN=O	1.6%	4.5%	-9.7%	1.4%	1.5%	10.4%
CC(=O)OC1CC(OC(C)=O)[C@]2(C)C(CC(OC(C)=O)[C@@]3(C)C4=CC(=O)OC(c5ccoc5)[C@]4(C)CCC32)C1(C)C (stereo not given in full)	/	/	7.1%	0.7%	-1.0%	-23.7%
C=CS(=O)(=O)c1ccc(Oc2ccc(S(=O)(=O)C=C)cc2)cc1	?	?	-3.0%	-1.1%	1.4%	2.51µM*
